From PubChem BioAssay (Tox21)
Values joined by “and” are separate entries in the source; they are usually repeats but may differ in a detail not shown here. Equal entries are not always repeated. Records with an inconclusive call do not appear. Where a call stands in place of a potency, no number is given. Some compounds were tested as several samples or in several runs, with calls that do not always agree. Active and inactive are the calls of the source. Calls follow the shape of the dose curve; as a rule, active = well fitted curve in the direction sought with a large enough effect in the repeat runs; inconclusive = weak or mixed curves; inactive = no such curve, though single readings can be large; an effect the other way counts as inactive or inconclusive.

Tests used:
[1] = A CellTox Green Cytotoxicity Assay to monitor cytotoxicity in HEK293 cells - 40 hour (AID 1224871); details: CellTox Green fluorescence; series mostly up to 76.8 µM; also: nearly all actives have a fitted effect of over 45% in size
Outline: (§1)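 Real-time, in one plate: 600 HEK293 cells/well with dead-cell DNA dye, pinned compound after 5 h, 37 C incubation over 40 h; viable cells give no appreciable fluorescence.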

[2] = qHTS RealTime-Glo MT Cell Viability Assay in HEK293 cells - 16 hour (AID 1224872); details: RealTime-Glo luminescence; series mostly up to 76.8 µM; also: nearly all actives have a fitted effect of over 50% in size; also: potency is read from the fitted curve at half-maximal effect
Outline: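 Luminescence generated by NanoLuc from substrate produced by living HEK293 cells served as the viability signal. Each value reflects the reading at its stated time point during continuous 40 h compound exposure at 37 C.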

[3] = qHTS RealTime-Glo MT Cell Viability Assay in HepG2 cells - 8 hour (AID 1224873); details: RealTime-Glo luminescence; series mostly up to 76.8 µM; also: nearly all actives have a fitted effect of over 55% in size
Outline: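 HepG2 cells (600/well) mixed with RealTime-Glo MT reagent, settled 5 h at 37 C/5% CO2 before compound addition. Nonlytic NanoLuc luminescence from viable-cell prosubstrate reduction read repeatedly during 40 h treatment at 37 C.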

[4] = qHTS RealTime-Glo MT Cell Viability Assay in HEK293 cells - 40 hour (AID 1224874); details: RealTime-Glo luminescence; max response: stronger effect = lower value; also: nearly all actives have a fitted effect of over 50% in size; also: potency is read from the fitted curve at half-maximal effect
Outline: (§2)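 Kinetic, non-lysing viability readout. Seed HEK293 (600/well) with reagent, incubate 5 h at 37 C/5% CO2, pin 23 nL compound in DMSO, incubate at 37 C, read luminescence at 0, 8, 16, 24, 32, 40 h.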

[5] = A CellTox Green Cytotoxicity Assay to monitor cytotoxicity in HEK293 cells - 24 hour (AID 1224875); details: CellTox Green fluorescence; series mostly up to 76.8 µM; also: nearly all actives have a fitted effect of over 45% in size
Outline: as §1

[6] = A CellTox Green Cytotoxicity Assay to monitor cytotoxicity in HepG2 cells - 16 hour (AID 1224876); details: CellTox Green fluorescence; series mostly up to 76.8 µM; also: nearly all actives have a fitted effect of over 45% in size
Outline: (§3)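 Cytotoxicity was tracked as dead-cell DNA fluorescence in HepG2 cells treated with test compounds at 37 C; each time-point value comes from one kinetic series spanning 0, 8, 16, 24, 32 and 40 h.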

[7] = qHTS RealTime-Glo MT Cell Viability Assay in HepG2 cells - 32 hour (AID 1224877); details: RealTime-Glo luminescence; series mostly up to 76.8 µM; also: nearly all actives have a fitted effect of over 55% in size
Outline: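 Tox21 10K library screened in qHTS format on HepG2 cells carrying RealTime-Glo reagents. Compounds were added after a 5 h preincubation, and the luminescent signal from continuous culture was measured repeatedly during 40 h treatment.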

[8] = A CellTox Green Cytotoxicity Assay to monitor cytotoxicity in HepG2 cells - 24 hour (AID 1224878); details: CellTox Green fluorescence; series mostly up to 76.8 µM; also: nearly all actives have a fitted effect of over 45% in size; also: potency is read from the fitted curve at half-maximal effect
Outline: as §3

[9] = A CellTox Green Cytotoxicity Assay to monitor cytotoxicity in HepG2 cells - 40 hour (AID 1224879); details: CellTox Green fluorescence; series mostly up to 76.8 µM; also: nearly all actives have a fitted effect of over 40% in size; also: potency is read from the fitted curve at half-maximal effect
Outline: as §3

[10] = qHTS RealTime-Glo MT Cell Viability Assay in HEK293 cells - 0 hour (AID 1224880); details: RealTime-Glo luminescence; series mostly up to 76.8 µM
Outline: as §2

Structure (SMILES) | Potency [1] | Potency [2] | Potency [3] | max response [4] | Potency [5] | Potency [6] | Potency [7] | Potency [8] | Potency [9] | Potency [10] | Potency [4]
C=CC(C)(CCC=C(C)C)OC(C)=O (stereo not given) | inactive | inactive | inactive | 4.78% (inactive) and 0.789% (inactive) | inactive | inactive | inactive | inactive | inactive | inactive | –
CC(C)(C)NC(=O)[C@H]1CC[C@H]2[C@@H]3CC[C@H]4NC(=O)C=C[C@]4(C)[C@H]3CC[C@]12C | inactive | inactive | inactive | -25.2% (inactive) and -19.5% (inactive) | inactive | inactive | inactive | inactive | inactive | inactive | –
CCC(C)(O)CCCC(C)C (stereo not given) | inactive | inactive | inactive | 0.571% (inactive) and 1.24% (inactive) | inactive | inactive | inactive | inactive | inactive | inactive | –
COC(=O)Nc1nc2ccc(S(=O)c3ccccc3)cc2[nH]1 (stereo not given) | inactive | 1340 nM (active) | inactive | – | inactive | inactive | inactive | inactive and 10.7 µM (active) | 848 nM (active) | inactive | 756 nM (active)
Cc1cccc(C(=O)O)c1 | inactive | inactive | inactive | 0.572% (inactive) and -3.52% (inactive) | inactive | inactive | inactive | inactive | inactive | inactive | –
C=C(C)C(=O)OCCOC(=O)C(=C)C | inactive | inactive | inactive | 7.24% (inactive) and -0.024% (inactive) | inactive | inactive | inactive | inactive | inactive | inactive | –
